Data as given in PubChem BioAssay AID1159580 (chemical genetic matrix, 2015).
Where “and” joins values, the source holds several entries; their conditions need not be identical. Equal values may be shown once. In all, about 5,500 compounds went through this assay and about 2,000 (36%) were called active. Inconclusive results (about 18%) are left out. Rule as the data show it: active = normalized growth mostly below about 0.91 (no sharp cut-off); inconclusive = no clear call, values can overlap the other calls; inactive = mostly above about 0.92. This is one part of the list.

Experiment: chemical genetic growth profiling, strain panel (AID 1159580);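 also: tested at 20 µM; growth read once vehicle control cultures reached saturation at 30 °C; 1 = growth at the plate median or of vehicle wells; lower values mean less growth of the strain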
Details: S. cerevisiae deletion strains, growth OD

Measured: normalized growth

Oc1cccc(O)c1
inactive: locus YAL013W, strain DEP1, stronger effect = lower value 1.01 | locus YAL021C, strain ccr4, stronger effect = lower value 0.951 | locus YAL026C, strain drs2, stronger effect = lower value 0.966 | locus YAL030W, strain snc1, stronger effect = lower value 0.981 | locus YBL061C, strain skt5, stronger effect = lower value 0.981 | locus YBR009C, strain hhf1, stronger effect = lower value 0.981 | locus YBR021W, strain FUR4, stronger effect = lower value 1.02 | locus YBR023C, strain chs3, stronger effect = lower value 0.975 | locus YBR171W, strain sec66, stronger effect = lower value 0.983 | locus YBR229C, strain ROT2, stronger effect = lower value 1.01 | locus YBR231C, strain swc5, stronger effect = lower value 0.99 | locus YBR279W, strain paf1, stronger effect = lower value 1 | locus YCL011C, strain gbp2, stronger effect = lower value 0.938 | locus YCL016C, strain dcc1, stronger effect = lower value 0.956 | locus YCL029C, strain bik1, stronger effect = lower value 0.987 | locus YCL061C, strain MRC1, stronger effect = lower value 0.95 | locus YCL069W, strain vba3, stronger effect = lower value 0.978 | locus YCR088W, strain abp1, stronger effect = lower value 0.981 | locus YDL005C, strain med2, stronger effect = lower value 0.977 | locus YDL035C, strain GPR1, stronger effect = lower value 1.01 | locus YDL040C, strain nat1, stronger effect = lower value 0.99 | locus YDL074C, strain BRE1, stronger effect = lower value 1.01 | locus YDL101C, strain DUN1, stronger effect = lower value 1 | locus YDL134C, strain PPH21, stronger effect = lower value 0.999 | locus YDL185W, strain tfp1, stronger effect = lower value 0.974 | locus YDL192W, strain arf1, stronger effect = lower value 0.987 | locus YDR001C, strain nth1, stronger effect = lower value 0.957 | locus YDR069C, strain doa4, stronger effect = lower value 0.976 | locus YDR101C, strain arx1, stronger effect = lower value 0.981 | locus YDR137W, strain rgp1, stronger effect = lower value 0.942 | locus YDR150W, strain NUM1, stronger effect = lower value 1.01 | locus YDR159W, strain sac3, stronger effect = lower value 0.953 | locus YDR162C, strain NBP2, stronger effect = lower value 1 | locus YDR195W, strain ref2 0.993 | locus YDR297W, strain sur2, stronger effect = lower value 0.989 | locus YDR318W, strain mcm21, stronger effect = lower value 0.985 | locus YDR334W, strain swr1, stronger effect = lower value 0.969 | locus YDR335W, strain msn5, stronger effect = lower value 0.983 | locus YDR388W, stronger effect = lower value 0.986 | locus YDR392W, strain spt3, stronger effect = lower value 0.872 | locus YDR502C, strain sam2, stronger effect = lower value 0.984 | locus YEL003W, strain gim4, stronger effect = lower value 0.985 | locus YEL037C, strain rad23, stronger effect = lower value 0.977 | locus YEL061C, strain CIN8 (second series), stronger effect = lower value 0.972 | locus YEL061C, strain CIN8, stronger effect = lower value 1 | locus YER015W, strain faa2, stronger effect = lower value 0.981 | locus YER016W, strain bim1, stronger effect = lower value 0.982 | locus YER110C, stronger effect = lower value 0.984 | locus YER111C, strain swi4, stronger effect = lower value 0.981 | locus YER155C, strain BEM2 (second series), stronger effect = lower value 0.973 | locus YER155C, strain BEM2, stronger effect = lower value 1 | locus YER167W, strain BCK2, stronger effect = lower value 1.01 | locus YFR010W, strain ubp6, stronger effect = lower value 0.966 | locus YGL078C, strain dbp3, stronger effect = lower value 0.987 | locus YGL086W, strain mad1, stronger effect = lower value 0.994 | locus YGL167C, strain pmr1, stronger effect = lower value 0.984 | locus YGL173C, strain kem1, stronger effect = lower value 0.996 | locus YGL227W, strain vid30, stronger effect = lower value 0.981 | locus YGL240W, strain doc1, stronger effect = lower value 1.01 | locus YGL248W, strain PDE1, stronger effect = lower value 1.01 | locus YGL253W, strain hxk2, stronger effect = lower value 0.962 | locus YGR135W, strain pre9, stronger effect = lower value 0.986 | locus YGR252W, strain gcn5, stronger effect = lower value 0.974 | locus YHR013C, strain ard1, stronger effect = lower value 0.947 | locus YHR027C, strain rpn1, stronger effect = lower value 0.985 | locus YHR030C, strain SLT2, stronger effect = lower value 1.01 and 1.03 | locus YHR079C, strain IRE1 (second series), stronger effect = lower value 0.987 | locus YHR079C, strain IRE1, stronger effect = lower value 1.05 | locus YHR094C, strain hxt1, stronger effect = lower value 0.993 | locus YHR129C, strain ARP1, stronger effect = lower value 1.02 | locus YHR142W, strain chs7, stronger effect = lower value 0.954 | locus YHR200W, strain rpn10, stronger effect = lower value 0.987 | locus YIL066C, strain RNR3, stronger effect = lower value 0.999 | locus YIL073C, strain SPO22, stronger effect = lower value 0.993 | locus YIL125W, strain kgd1, stronger effect = lower value 0.986 | locus YIR030C, strain dcg1, stronger effect = lower value 0.991 | locus YJL092W, strain hpr5, stronger effect = lower value 0.963 | locus YJL095W, strain BCK1 (second series), stronger effect = lower value 0.987 | locus YJL095W, strain BCK1, stronger effect = lower value 1.02 and 0.997 | locus YJL115W, strain asf1, stronger effect = lower value 0.978 | locus YJL129C, strain trk1, stronger effect = lower value 0.974 | locus YJL134W, strain LCB3, stronger effect = lower value 1.01 | locus YJL154C, strain vps35, stronger effect = lower value 0.977 | locus YJL164C, strain tpk1, stronger effect = lower value 0.947 | locus YJL166W, strain qcr8, stronger effect = lower value 1 | locus YJL168C, strain set2, stronger effect = lower value 0.988 | locus YJL187C, strain SWE1 (second series), stronger effect = lower value 1.01 | locus YJL187C, strain SWE1, stronger effect = lower value 0.989 | locus YJR043C, strain POL32, stronger effect = lower value 1.01
